The values below come from PubChem BioAssay (NCATS).

Results filed as inconclusive are left out. Values without a mark were called inactive. Calls of active or inactive are those of the source. Calls come from the whole dose curve; as a rule, active = well fitted curve in the direction sought with a large enough effect; inconclusive = small, poorly fitted or top-dose-only effect, or another doubt; inactive = no such curve, though single readings can be large; an effect the other way counts as inactive or inconclusive.

Assay [1] deals with Cellular tumor antigen p53 (Homo sapiens) (UniProt P04637). Description: Primary qHTS for small molecule compounds that upregulate eGFP-tagged delta133p53alpha (in N-terminal) cells. (AID 2060322).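 For activation: cells pre-induced with doxycycline then dosed without doxycycline; 0% = DMSO vehicle and 100% = reference activator.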 Note: nearly all actives have a fitted effect of over 75% in size. Note: potency is the fitted concentration of half-maximal effect. The conditions noted are these: NCI-H358 eGFP-delta133p53alpha fluorescence, 24 h; activation: stronger effect = higher value. The procedure, abridged:
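NCI-H358 cells pre-induced 24 h with 10 ng/ml doxycycline for eGFP-delta133p53alpha, plated dox-free and exposed 24 h at 37C to titrated compounds. Fixed, Hoechst-stained; gated GFP peak intensity by laser scanning cytometry, normalized to DMSO (0%) and 57.5 uM 5-azacytidine (100%).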

For assay [2], the target named is Aldehyde dehydrogenase, mitochondrial (Homo sapiens) (UniProt P05091). The assay can be described thus: qHTS for Inhibitors of the Aldehyde Dehydrogenase Family (ALDH2) Primary screen (AID 2061308).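 Note: plate controls were vehicle for no effect and reference inhibitor for full effect; nearly all actives have a fitted effect of over 55% in size.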 The conditions noted are these: ALDH2 enzyme inhibition qHTS, 1536-well; series mostly up to 56 µM.
Assay [3] deals with Retinaldehyde dehydrogenase 3 (Homo sapiens) (UniProt P47895). The assay can be described thus: qHTS for Inhibitors of the Aldehyde Dehydrogenase Family (ALDH1A3) Primary screen (AID 2061315).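 Note: plate controls were DMSO vehicle for no effect and reference inhibitor for full effect.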 The conditions noted are these: ALDH inhibition qHTS; series mostly up to 56 µM.

Chain of Cellular tumor antigen p53 (Homo sapiens) (P04637 whole entry, looked up): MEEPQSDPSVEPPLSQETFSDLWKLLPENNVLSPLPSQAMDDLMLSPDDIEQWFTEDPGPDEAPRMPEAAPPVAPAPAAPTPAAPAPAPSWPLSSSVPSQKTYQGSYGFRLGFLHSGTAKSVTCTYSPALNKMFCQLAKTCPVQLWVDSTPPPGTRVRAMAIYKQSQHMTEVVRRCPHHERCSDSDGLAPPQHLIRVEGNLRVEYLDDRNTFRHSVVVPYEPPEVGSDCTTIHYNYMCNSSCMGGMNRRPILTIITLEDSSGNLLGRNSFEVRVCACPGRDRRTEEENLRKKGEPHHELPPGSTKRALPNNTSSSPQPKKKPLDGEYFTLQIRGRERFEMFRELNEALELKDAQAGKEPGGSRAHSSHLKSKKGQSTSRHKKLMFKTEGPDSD

For `COC(=O)[C@@]1(C)CC[C@]2(C(=O)O[C@@H]3O[C@H](CO)[C@@H](O)[C@H](O)[C@H]3O)CC[C@]3(C)C(=CCC4[C@@]5(C)CC[C@H](O[C@@H]6O[C@H](C(=O)O)[C@@H](O)[C@H](O)[C@H]6O)C(C)(C)C5CC[C@]43C)[C@@H]2C1` (stereo not given in full), in assay [1], the activation was -16.8%. Moreover, the Potency entry in assay [2] and in assay [3] was “inactive” throughout.

As for `CC(=O)OC1C(CO)OC(O[C@H]2[C@H](OC(=O)[C@]34CCC(C)(C)C[C@H]3C3=CCC5[C@@]6(C)CC[C@H](O[C@@H]7O[C@H](C(=O)O)[C@@H](O)[C@H](O[C@@H]8OC[C@@H](O)[C@H](O)[C@H]8O)[C@H]7O[C@@H]7O[C@H](CO)[C@H](O)[C@H](O)[C@H]7O)[C@@](C)(C=O)C6CC[C@@]5(C)[C@]3(C)C[C@H]4O)O[C@H](C)[C@H](OC3OC(C)C(OC4OCC(O)C(O)C4O)C(O)C3O)[C@@H]2O)C(O)C1O` (stereo not given in full), in assay [1], the activation is 4.58%. Further, the activity change, negative = inhibition is -12.7% [at 11.2 µM] in assay [2] and 4.72% [at 11.2 µM] in assay [3].

On to `O=S(=O)(c1ccc(S(=O)(=O)n2cnc3ccccc32)cc1)N1CCCCCC1`, for which, in assay [1], the activation was 0.333%. Further, the Potency result in assay [2] and in assay [3] was “inactive” throughout.

Take `CC(C)/C=C1/NC(=O)C(C(C)C)n2c1nc1c(O)cccc1c2=O` (stereo not given): the activation in assay [1] is -14.5%. Moreover, the Potency entry in assay [2] and in assay [3] was “inactive” in each case.

Take `CC(C)=CCCC1(C)C=Cc2c(c(C)cc3c2[nH]c2ccccc23)O1` (stereo not given): the activation in assay [1] is 2.29%. In addition, the Potency result in assay [2] and in assay [3] was “inactive” throughout.

On to `C=C[C@]1(C)C[C@H](O)[C@@H]2[C@H](OC(=O)[C@@H]2C)C1/C(C)=C/O[C@@H]1O[C@H](CO)[C@@H](O)[C@H](O)[C@H]1O` (stereo not given in full), for which the activation in assay [1] was -27.7%. In addition, the Potency entry in assay [2] and in assay [3] was “inactive” in each case.

Take `CC(=O)OC1C(OC(=O)c2ccccc2)C2C(C)(C)CC(=O)CC2(C)C23CCC(C)(C2)C(O)CC13` (stereo not given): in assay [1], the activation was -22.3%. Besides, the Potency entry in assay [2] and in assay [3] was “inactive” each time.

Take `C[C@H]1[C@H](C)CC[C@]2(C(=O)O[C@@H]3O[C@H](CO)[C@@H](O)[C@H](O)[C@H]3O)CC[C@]3(C(=O)O)C(=CCC4[C@@]5(C)CC[C@H](O[C@@H]6O[C@H](CO)[C@@H](O)[C@H](O)[C@H]6O)C(C)(C)C5CC[C@]43C)[C@H]12` (stereo not given in full): the activation in assay [1] was 2.68%. For the same compound, the Potency result in assay [2] and in assay [3] was “inactive” throughout.

As to `COC(=O)c1ccc(OC)cc1O[C@@H]1O[C@H](CO[C@@H]2OC[C@@H](O)[C@H](O)[C@H]2O)[C@@H](O)[C@H](O)[C@H]1O`, the activation in assay [1] is -22.3%. For the same compound, the Potency entry in assay [2] and in assay [3] was “inactive” each time.

Regarding `CC1(C)CC[C@]2(C(=O)O[C@@H]3O[C@H](CO)[C@@H](O)[C@H](O)[C@H]3O)CC[C@]3(C)C(=CCC4[C@@]5(C)C[C@@H](O)[C@H](O)C(CO)(CO)C5CC[C@]43C)C2[C@@H]1O` (stereo not given in full), the activation in assay [1] was -15.3%. Besides, the Potency entry in assay [2] and in assay [3] was “inactive” each time.

Consider `Cc1ncc([N+](=O)[O-])n1C[C@H](O)CN1CCOCC1`, for which, in assay [1], the activation was 2.33%. In addition, the Potency result in assay [2] and in assay [3] was “inactive” each time.

On to `CCC(C)C(=O)OC1CC(O)C23C4OCC5(C(O)CC2C1(C)C(O)O4)C3C(=O)C(O)C1(C)C(O)(c2ccoc2)CC2OC251` (stereo not given), for which, in assay [1], the activation was 5.34%. Also, the Potency entry in assay [2] and in assay [3] was “inactive” throughout.

As to `CC(=O)O[C@H]1[C@@]2(O)C[C@H](C)[C@H](OC(=O)c3ccccc3)[C@@H]2[C@@H](OC(=O)CO)[C@]2(OC(C)=O)C[C@H]3C(=O)C(C)(C)C[C@@H]3[C@@]1(C)[C@H]2OC(C)=O`, in assay [1], the activation is -6.25%. The Potency result in assay [2] and in assay [3] was “inactive” throughout.

For `CC(C)C(C(=O)N(C)C(C)C(N)=O)N(C)C(=O)C1CCCN1C(=O)/C=C/C=C/C(O)C(C)O` (stereo not given), in assay [1], the activation was -23.7%. For the same compound, the Potency result in assay [2] and in assay [3] was “inactive” each time.

Regarding `CC1CCCC[C@H]2C(=O)C=C[C@H](O)[C@@H]2CC(=O)O1` (stereo not given in full), the Potency in assay [1] is 23.9 µM (active). Also, the Potency result in assay [2] and in assay [3] was “inactive” throughout.

As for `C=CC(C)(C)C12C=C(OC)C(=O)N3C(C(C)C)C(=O)NC31N(OC)c1ccccc12` (stereo not given), the activation in assay [1] was -9.16%. Moreover, the Potency entry in assay [2] and in assay [3] was “inactive” in each case.

In the case of `O=C(O)c1ccc(OC2OC(CO)C(O)C(O)C2O)cc1` (stereo not given), the activation in assay [1] is -11.6%. Also, the Potency entry in assay [2] and in assay [3] was “inactive” in each case.

Turning to `CC1(C)CCC2(C(=O)OC3OC(COC4OC(CO)C(O)C(O)C4O)C(O)C(O)C3O)CCC3(C)C(=CCC4C5(C)CCC(OC6OCC(O)C(O)C6O)C(C)(C)C5CCC43C)C2C1O` (stereo not given), the activation in assay [1] is -11.5%. The Potency result in assay [2] and in assay [3] was “inactive” each time.

Consider `C=C(C)[C@@]1(O)C[C@@]2(C)C(=CC1=O)CC[C@@H](O)[C@@H]2C`, for which the activation in assay [1] is -3.82%. In addition, the Potency entry in assay [2] and in assay [3] was “inactive” throughout.

As to `CC1CCC2C(C)(C)C(O)CCC2(C)C12Cc1c(O)cc3c(c1O2)CN=C3N` (stereo not given), the activation in assay [1] is 12.5%. Moreover, the Potency result in assay [2] and in assay [3] was “inactive” throughout.

In the case of `CC1=CCC[C@@H]2[C@@](C)(CCc3ccoc3)[C@H](C(=O)O)CC[C@@]12C`, the activation in assay [1] was 14.3%. Moreover, the Potency entry in assay [2] and in assay [3] was “inactive” each time.

For `Cc1ncc([N+](=O)[O-])n1CC(O)CN1CCOCC1` (stereo not given), the activation in assay [1] is -11%. Besides, the Potency entry in assay [2] and in assay [3] was “inactive” each time.

Take `C[C@@H]1CCC/C=C/[C@H]2CC(=O)C[C@@H]2[C@@H](O)/C=C/C(=O)O1`: the activation in assay [1] was 9.82%. Further, the Potency result in assay [2] and in assay [3] was “inactive” throughout.

On to `COC(=O)C1=CO[C@@H](O[C@@H]2O[C@H](CO)[C@@H](O)[C@H](O)[C@H]2O)[C@@H]2C(C)CC(=O)[C@]12O` (stereo not given in full), for which the activation in assay [1] was 1.79%. The Potency result in assay [2] and in assay [3] was “inactive” each time.

As to `C=C(C)[C@H]1CC[C@]2(C(=O)O)CC[C@]3(C)C(CCC4[C@@]5(C)CCC(=O)C(C)(C)C5CC[C@]43C)C12` (stereo not given in full), in assay [1], the activation is -11.6%. Besides, the Potency result in assay [2] and in assay [3] was “inactive” throughout.
